According to ChEMBL document CHEMBL3988442, “University of Dundee, Small-Polar-MMV Screening Library” (2021):
Screen size: about 48,000 compounds; about 13,000 (27%) showed an effect of 50% or more. Some of the results follow.

test system: Wolbachia pipientis; experiment: Anti-Wolbachia Cell-Based Screen; type: functional; parameters: scale not given: in the data most compounds retested in dose-response had high values; settings: 5 µM

For `Cn1ccc(C2CCCCN2C(=O)c2cccc(Cn3cccn3)c2)n1` (configuration not stated), which “Percent Effect” value is on record?
Its value is -10.23%.

`Cc1noc(C)c1CN1C[C@@H](NC(=O)N(C)C)[C@H](C(C)C)C1` was tested. Which “Percent Effect” value did it give?
Its value is -17.12%.

`N#Cc1ccccc1CN1CCC(CN2CCOCC2)C1` (configuration not stated) was tested. Which “Percent Effect” value did it give?
Its value is 95.83%.

With `CC(C)NC(=O)C1CCC2(CCN(c3ncccn3)CC2)CO1` (configuration not stated) as the compound, how does the “Percent Effect” value read?
Its value is -6.885%.

For `CC(C(=O)N1CCCN(Cc2ccc(C#N)cc2)CC1)n1ccnc1` (configuration not stated), which “Percent Effect” value is on record?
The value was -13.4%.

How did the “Percent Effect” value turn out when `CC(=O)N(C)c1nc(Cn2nnnc2C2CCCC2)cs1` was run?
The value was 98.73%.

Which “Percent Effect” value does the source give for `COCCNC(=O)Nc1ccn(-c2cccc(C(F)(F)F)c2)n1` here?
Its value is 3.521%.

With `Cc1nc(CN2C(=O)CC3(CCN(C(N)=O)CC3)c3ccccc32)cs1.O=C(O)C(F)(F)F` as the compound, how does the “Percent Effect” value read?
The value was -9.244%.

Which “Percent Effect” value does the source give for `CC(C)(C)c1n[nH]c(C2CN(C(=O)CCC3CC3)CCO2)n1` (configuration not stated) here?
The value was -7.383%.

With `CCC(CNC(=O)c1ccco1)N1CCc2ccccc2C1` (configuration not stated) as the compound, how does the “Percent Effect” value read?
Its value is 8.519%.

How did the “Percent Effect” value turn out when `COC(=O)CC(NC(=O)c1cccc(N2CCCC2=O)c1)C(=O)OC` (configuration not stated) was run?
Its value is -7.194%.

For `CCS(=O)(=O)N(C)CC(=O)Nc1ccc(Br)cn1`, which “Percent Effect” value is on record?
The value was 11.17%.

With `OCC1CCCCN1c1ccc(-c2nc(-c3ccccc3F)no2)cn1` (configuration not stated) as the compound, how does the “Percent Effect” value read?
The value was 1.745%.

Which “Percent Effect” value does the source give for `COCC(C)NC(=O)c1cc(Br)c2c(c1)OCCO2` (configuration not stated) here?
The value was -1.818%.

`O=C(CCS(=O)(=O)c1ccccc1)NC1CCOC2(CCOCC2)C1` (configuration not stated) was tested. Which “Percent Effect” value did it give?
Its value is 92.28%.

Which “Percent Effect” value does the source give for `CC(C)c1nccn1-c1cncc(C2CCCN(C3CCCC3)C2)n1` (configuration not stated) here?
Its value is 108%.

How did the “Percent Effect” value turn out when `COc1ccc(CCC(=O)Nc2cccnc2N2CCCC2)cc1Br` was run?
Its value is 3.443%.

For `COc1ccc(-c2nnc(C(C)N3CCOC(C)(C)C3)o2)cc1` (configuration not stated), which “Percent Effect” value is on record?
Its value is -4.024%.

With `CCN(CC)C(=O)CN(C)C(=O)c1cc(-c2cccc(Cl)c2)no1` as the compound, how does the “Percent Effect” value read?
The value was -12%.

`c1cnnc(NCC2CN(Cc3cccc4c3OCCO4)CCO2)c1` (configuration not stated) was tested. Which “Percent Effect” value did it give?
The value was 4.711%.

Which “Percent Effect” value does the source give for `O=C(O)C(F)(F)F.O=C(O)C(F)(F)F.c1csc(CN2CCOCC3(CCN(C4CCOCC4)C3)C2)n1` (configuration not stated) here?
The value was 4.386%.

For `CCN(Cc1ccncc1)C(=O)C(C)n1ccnc1C(C)C` (configuration not stated), which “Percent Effect” value is on record?
Its value is 110.2%.

How did the “Percent Effect” value turn out when `NC(=O)N1CCCC(C(=O)Nc2cccc(Cl)c2)C1` (configuration not stated) was run?
Its value is 3.636%.

For `CCN1CCc2onc(CNc3ncccn3)c2C1`, which “Percent Effect” value is on record?
The value was 1.38%.

How did the “Percent Effect” value turn out when `CNC(=O)c1cc2c(nc1N(C)C)CCN(c1ncc(F)cn1)CC2.O=C(O)C(F)(F)F` was run?
Its value is 86.67%.

Which “Percent Effect” value does the source give for `Cc1noc(C2CCC3(CCN(C(=O)c4cnn(C)c4)CC3)O2)n1` (configuration not stated) here?
The value was 95.88%.

For `Fc1ccc(CCN2CCC(c3nnc(-c4cccnc4)o3)CC2)cc1`, which “Percent Effect” value is on record?
The value was -17.22%.

Which “Percent Effect” value does the source give for `COc1nc(C)c(C(=O)N2CCc3[nH]nc(Cc4ccccc4)c3C2)s1` here?
The value was 2.938%.

`NC(=O)c1noc(Cn2ccc3ccccc3c2=O)n1` was tested. Which “Percent Effect” value did it give?
Its value is -17.09%.

With `CC(C)(C)NC(=O)CN1CCCN(c2ccc(C#N)cn2)CC1` as the compound, how does the “Percent Effect” value read?
Its value is 24.81%.

For `CC(=O)N1CCc2cc(C(=O)O)c(-c3ccsc3)nc2CC1.O=C(O)C(F)(F)F`, which “Percent Effect” value is on record?
Its value is -2.009%.

How did the “Percent Effect” value turn out when `O=C(NCc1cccnc1)C1=NOC2(CCN(C3CCOCC3)C2)C1` (configuration not stated) was run?
The value was -2.233%.
